# In the supplement of paper PMC12282887:
# ± gives the standard deviation of the averaged measurements.
# Legend:
# Assay in all cases: promoter activity interaction Z-score (Lux/OD deviation from empty-vector control); higher = stronger promoter induction by the compound
# [1] = test system: E. coli BW25113 acrABp lux reporter
# Outline: (§1)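 Low-copy luxCDABE promoter reporters were carried by E. coli BW25113, either wild type or lacking one of three genes, grown in 40 µl LB Lennox in 384-well plates at 37°C. Each compound was run at four 1:2 dilutions in biological duplicates, with OD600 and luminescence read every 30 min for 12 h. Integration used 0–8 h for wild type and 1–9 h for deletion strains, and wells under 10% of the median growth value were removed. Luminescence normalised to growth was fitted against a control, and the Z-transformed residual is the score.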
# [2] = test system: E. coli BW25113 marRABp lux reporter
# Outline: as §1
# [3] = test system: E. coli BW25113 micFp lux reporter
# Outline: as §1
# [4] = test system: E. coli BW25113 ompFp lux reporter
# Outline: as §1
# [5] = test system: E. coli BW25113 robp lux reporter
# Outline: as §1
# [6] = test system: E. coli BW25113 soxSp lux reporter
# Outline: as §1
# [7] = test system: E. coli BW25113 tolCp lux reporter
# Outline: as §1
# [8] = 35.6 µg/ml, genetic background: wild type
# [9] = 35.6 µg/ml, genetic background: ΔmarA
# [10] = 35.6 µg/ml, genetic background: Δrob
# [11] = 35.6 µg/ml, genetic background: ΔsoxS
# [12] = 71.1 µg/ml, genetic background: wild type
# [13] = 71.1 µg/ml, genetic background: ΔmarA
# [14] = 71.1 µg/ml, genetic background: Δrob
# [15] = 71.1 µg/ml, genetic background: ΔsoxS
# [16] = 142.3 µg/ml, genetic background: wild type
# [17] = 142.3 µg/ml, genetic background: ΔmarA
# [18] = 142.3 µg/ml, genetic background: Δrob
# [19] = 142.3 µg/ml, genetic background: ΔsoxS
# [20] = 284.5 µg/ml, genetic background: wild type
# [21] = 284.5 µg/ml, genetic background: ΔmarA
# [22] = 284.5 µg/ml, genetic background: Δrob
# [23] = 284.5 µg/ml, genetic background: ΔsoxS
smiles,measurement,setting,value
CC[C@H](C)[C@H](N)C1=N[C@H](C(=O)N[C@@H](CC(C)C)C(=O)N[C@H](CCC(=O)O)C(=O)N[C@H](C(=O)N[C@H]2CCCCNC(=O)[C@H](CC(N)=O)NC(=O)[C@@H](CC(=O)O)NC(=O)[C@H](Cc3cnc[nH]3)NC(=O)[C@@H](Cc3ccccc3)NC(=O)[C@H]([C@@H](C)CC)NC(=O)[C@@H](CCCN)NC2=O)[C@@H](C)CC)CS1 [Bacitracin],promoter activity interaction Z-score,[1]; [8],0.238 ± 0.011
same,promoter activity interaction Z-score,[1]; [9],0.0967 ± 0.69
same,promoter activity interaction Z-score,[1]; [10],0.103 ± 0.11
same,promoter activity interaction Z-score,[1]; [11],-0.486 ± 0.28
same,promoter activity interaction Z-score,[1]; [12],-0.189 ± 0.25
same,promoter activity interaction Z-score,[1]; [13],-0.152 ± 0.45
same,promoter activity interaction Z-score,[1]; [14],-0.3 ± 0.21
same,promoter activity interaction Z-score,[1]; [15],-0.354 ± 0.56
same,promoter activity interaction Z-score,[1]; [16],-0.563 ± 0.27
same,promoter activity interaction Z-score,[1]; [17],0.111 ± 0.27
same,promoter activity interaction Z-score,[1]; [18],-0.64 ± 0.089
same,promoter activity interaction Z-score,[1]; [19],-0.484 ± 0.29
same,promoter activity interaction Z-score,[1]; [20],-0.416 ± 0.21
same,promoter activity interaction Z-score,[1]; [21],-0.491 ± 0.073
same,promoter activity interaction Z-score,[1]; [22],-0.296 ± 0.36
same,promoter activity interaction Z-score,[1]; [23],0.474 ± 0.51
same,promoter activity interaction Z-score,[2]; [8],0.278 ± 0.2
same,promoter activity interaction Z-score,[2]; [9],0.153 ± 0.22
same,promoter activity interaction Z-score,[2]; [10],-0.0986 ± 0.2
same,promoter activity interaction Z-score,[2]; [11],-0.193 ± 0.086
same,promoter activity interaction Z-score,[2]; [12],-0.0216 ± 0.19
same,promoter activity interaction Z-score,[2]; [13],-0.262 ± 0.16
same,promoter activity interaction Z-score,[2]; [14],-0.251 ± 0.062
same,promoter activity interaction Z-score,[2]; [15],-0.169 ± 0.029
same,promoter activity interaction Z-score,[2]; [16],-0.588 ± 0.2
same,promoter activity interaction Z-score,[2]; [17],-0.5787 ± 0.0025
same,promoter activity interaction Z-score,[2]; [18],-0.542 ± 0.048
same,promoter activity interaction Z-score,[2]; [19],-0.36 ± 0.085
same,promoter activity interaction Z-score,[2]; [20],0.158 ± 0.24
same,promoter activity interaction Z-score,[2]; [21],0.0811 ± 0.011
same,promoter activity interaction Z-score,[2]; [22],-0.159 ± 0.29
same,promoter activity interaction Z-score,[2]; [23],0.576 ± 0.23
same,promoter activity interaction Z-score,[3]; [8],-0.0989 ± 0.035
same,promoter activity interaction Z-score,[3]; [9],-0.0164 ± 0.05
same,promoter activity interaction Z-score,[3]; [10],0.0475 ± 0.15
same,promoter activity interaction Z-score,[3]; [11],-0.478 ± 0.18
same,promoter activity interaction Z-score,[3]; [12],-0.268 ± 0.032
same,promoter activity interaction Z-score,[3]; [13],-0.0396 ± 0.049
same,promoter activity interaction Z-score,[3]; [14],-0.239 ± 0.028
same,promoter activity interaction Z-score,[3]; [15],-0.278 ± 0.083
same,promoter activity interaction Z-score,[3]; [16],-0.506 ± 0.083
same,promoter activity interaction Z-score,[3]; [17],-0.139 ± 0.089
same,promoter activity interaction Z-score,[3]; [18],-0.177 ± 0.087
same,promoter activity interaction Z-score,[3]; [19],-0.0874 ± 0.23
same,promoter activity interaction Z-score,[3]; [20],0.124 ± 0.091
same,promoter activity interaction Z-score,[3]; [21],-0.167 ± 0.014
same,promoter activity interaction Z-score,[3]; [22],-0.188 ± 0.095
same,promoter activity interaction Z-score,[3]; [23],0.2 ± 0.17
same,promoter activity interaction Z-score,[4]; [8],0.637 ± 0.23
same,promoter activity interaction Z-score,[4]; [9],0.358 ± 0.11
same,promoter activity interaction Z-score,[4]; [10],0.253 ± 0.87
same,promoter activity interaction Z-score,[4]; [11],-0.738 ± 0.32
same,promoter activity interaction Z-score,[4]; [12],0.389 ± 0.42
same,promoter activity interaction Z-score,[4]; [13],0.103 ± 0.39
same,promoter activity interaction Z-score,[4]; [14],-0.153 ± 0.32
same,promoter activity interaction Z-score,[4]; [15],-0.256 ± 0.011
same,promoter activity interaction Z-score,[4]; [16],-0.463 ± 0.37
same,promoter activity interaction Z-score,[4]; [17],0.405 ± 1.2
same,promoter activity interaction Z-score,[4]; [18],-0.823 ± 0.087
same,promoter activity interaction Z-score,[4]; [19],0.0137 ± 0.45
same,promoter activity interaction Z-score,[4]; [20],1.52
same,promoter activity interaction Z-score,[4]; [21],0.962 ± 0.71
same,promoter activity interaction Z-score,[4]; [22],1.05 ± 1.1
same,promoter activity interaction Z-score,[4]; [23],1.9 ± 0.51
same,promoter activity interaction Z-score,[5]; [8],0.859 ± 0.14
same,promoter activity interaction Z-score,[5]; [9],-0.334 ± 0.088
same,promoter activity interaction Z-score,[5]; [10],0.568 ± 0.89
same,promoter activity interaction Z-score,[5]; [11],0.00456 ± 0.7
same,promoter activity interaction Z-score,[5]; [12],0.186 ± 0.99
same,promoter activity interaction Z-score,[5]; [13],0.452 ± 0.16
same,promoter activity interaction Z-score,[5]; [14],0.266 ± 0.06
same,promoter activity interaction Z-score,[5]; [15],-0.45 ± 0.04
same,promoter activity interaction Z-score,[5]; [16],-0.429 ± 0.72
same,promoter activity interaction Z-score,[5]; [17],0.326 ± 0.28
same,promoter activity interaction Z-score,[5]; [18],-0.561 ± 0.13
same,promoter activity interaction Z-score,[5]; [19],-0.919 ± 0.74
same,promoter activity interaction Z-score,[5]; [20],-0.714 ± 0.18
same,promoter activity interaction Z-score,[5]; [21],-0.548 ± 0.32
same,promoter activity interaction Z-score,[5]; [22],-0.858 ± 1
same,promoter activity interaction Z-score,[5]; [23],-0.93 ± 0.068
same,promoter activity interaction Z-score,[6]; [8],0.0222 ± 0.019
same,promoter activity interaction Z-score,[6]; [9],-0.0752 ± 0.056
same,promoter activity interaction Z-score,[6]; [10],0.145 ± 0.063
same,promoter activity interaction Z-score,[6]; [11],-0.325 ± 0.089
same,promoter activity interaction Z-score,[6]; [12],-0.173 ± 0.011
same,promoter activity interaction Z-score,[6]; [13],-0.209 ± 0.049
same,promoter activity interaction Z-score,[6]; [14],-0.232 ± 0.096
same,promoter activity interaction Z-score,[6]; [15],-0.288 ± 0.14
same,promoter activity interaction Z-score,[6]; [16],-0.325 ± 0.11
same,promoter activity interaction Z-score,[6]; [17],-0.318 ± 0.0051
same,promoter activity interaction Z-score,[6]; [18],-0.254 ± 0.028
same,promoter activity interaction Z-score,[6]; [19],-0.236 ± 0.42
same,promoter activity interaction Z-score,[6]; [20],-0.265 ± 0.017
same,promoter activity interaction Z-score,[6]; [21],-0.188 ± 0.075
same,promoter activity interaction Z-score,[6]; [22],-0.556 ± 0.091
same,promoter activity interaction Z-score,[6]; [23],0.196
same,promoter activity interaction Z-score,[7]; [8],0.175 ± 0.14
same,promoter activity interaction Z-score,[7]; [9],0.3 ± 0.76
same,promoter activity interaction Z-score,[7]; [10],-0.634 ± 0.13
same,promoter activity interaction Z-score,[7]; [11],-0.127 ± 0.13
same,promoter activity interaction Z-score,[7]; [12],-0.904 ± 0.76
same,promoter activity interaction Z-score,[7]; [13],-0.251 ± 0.39
same,promoter activity interaction Z-score,[7]; [14],-0.77 ± 0.38
same,promoter activity interaction Z-score,[7]; [15],-0.771 ± 0.63
same,promoter activity interaction Z-score,[7]; [16],-1.08 ± 0.47
same,promoter activity interaction Z-score,[7]; [17],-0.183 ± 0.34
same,promoter activity interaction Z-score,[7]; [18],-0.421 ± 0.15
same,promoter activity interaction Z-score,[7]; [19],-0.321 ± 0.69
same,promoter activity interaction Z-score,[7]; [20],-0.273 ± 0.36
same,promoter activity interaction Z-score,[7]; [21],-0.299 ± 0.51
same,promoter activity interaction Z-score,[7]; [22],-1.24 ± 0.052
same,promoter activity interaction Z-score,[7]; [23],-0.245 ± 0.87
